Measurements reported in PubChem BioAssay AID694 (Emory University Molecular Libraries Screening Center, 2007).
Screen size: about 1,300 compounds; about 25 (2%) were called active. The rule behind the calls is not given here. The entries come from a sample that favours actives as a whole.

Target: Estrogen receptor (Homo sapiens) (UniProt P03372)
Experiment: blockers of coactivator recruitment to ERα – biochemical, LOPAC library, TR-FRET, primary screen (AID 694);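 note: receptor was agonist-bound with estradiol present during the assay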
Conditions: TR-FRET ERalpha-coactivator peptide binding, stronger effect = higher value

Chain of Estrogen receptor (Homo sapiens) (P03372 whole entry, looked up): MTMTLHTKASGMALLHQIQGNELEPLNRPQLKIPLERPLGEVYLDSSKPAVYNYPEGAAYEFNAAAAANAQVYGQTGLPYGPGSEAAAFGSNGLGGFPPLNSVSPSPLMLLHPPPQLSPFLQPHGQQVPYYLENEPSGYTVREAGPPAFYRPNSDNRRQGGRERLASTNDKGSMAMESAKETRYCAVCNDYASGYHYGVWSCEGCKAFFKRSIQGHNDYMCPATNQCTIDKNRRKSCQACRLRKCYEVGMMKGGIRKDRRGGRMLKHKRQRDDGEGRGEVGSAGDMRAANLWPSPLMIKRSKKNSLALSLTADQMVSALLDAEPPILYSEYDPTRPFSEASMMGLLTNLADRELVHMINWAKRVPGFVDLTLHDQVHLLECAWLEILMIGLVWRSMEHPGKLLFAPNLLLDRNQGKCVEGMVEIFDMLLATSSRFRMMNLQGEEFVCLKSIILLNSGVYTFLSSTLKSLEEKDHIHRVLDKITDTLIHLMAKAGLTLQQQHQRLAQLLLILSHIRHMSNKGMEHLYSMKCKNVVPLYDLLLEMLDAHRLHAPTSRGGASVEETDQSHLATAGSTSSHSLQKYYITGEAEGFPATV

Row | Structure (SMILES) | inhibition (at 45 µM) | inhibition (inhibition, at 15 µM) [%]
1 | CC(C)[C@@H]1NC(=O)[C@H](CCCCN)NC(=O)[C@@H](Cc2c[nH]c3ccccc23)NC(=O)[C@H](Cc2ccc(O)cc2)NC(=O)[C@H](C)N(C)C(=O)[C@H](Cc2ccccc2)NC1=O | 5.89% (inactive) | -1.62
2 | CCCCCCCCCCC/C=C\C(C)(C)/C=C\CCCC(=O)O | 33.3% (inactive) | 17.4
3 | CCCCCCCCCCCCCCSCC(=O)O | 97.7% [fluorescence artefact?] (active) | 66.6
4 | CN(C)CCCCSC(=N)N | -2.28% (inactive) | 0.11
5 | COc1ccccc1N1CCN(CCN(C(=O)c2ccc(F)cc2)c2ccccn2)CC1 | -4.33% (inactive) | 1.39
6 | N=c1c[n+](N2CCOCC2)[n-]o1 | 3.79% (inactive) | 4.24
7 | CCCCOC(=O)NS(=O)(=O)c1sc(CC(C)C)cc1-c1ccc(Cn2c(CC)nc3c(C)cc(C)nc32)cc1 | 8.38% (inactive) | 2.57
8 | Nc1ncnc2c1nc(Sc1ccc(Cl)cc1)n2C1OC2COP(=O)(O)O[C@@H]2[C@@H]1O (some centres undefined) | 2.25% (inactive) | -0.54
9 | NC(=O)c1cccc(N)c1 | -6.67% (inactive) | 0.5
10 | C[C@@H](NC(=O)/C(C#N)=C/c1ccc(O)c(O)c1)c1ccccc1 | 2.49% (inactive) | 3.07
11 | CCN1/C(=C/C(C)=O)Sc2ccc(OC)cc21 | 0.62% (inactive) | -1.25
12 | NC(=NCc1ccc(Cl)c(Cl)c1)NC(=O)c1nc(Cl)c(N)nc1N | 2.8% (inactive) | -1.44
13 | CN(C)CCOC(c1ccccc1)c1ccccc1 | 0% (inactive) | 1.48
14 | N#C/C(=C\c1ccc(O)c(O)c1)C(=O)c1ccc(O)c(O)c1 | 59.5% [fluorescence artefact?] (active) | 57.3
15 | S=C(S)OC1CC2CC1C1CCCC21 (centres undefined) | -5.42% (inactive) | 6.45
16 | NCCC(=O)NCCc1cnc[nH]1 | -9.27% (inactive) | 2.24
17 | N#C/C(=C\c1c[nH]c2ccccc12)C(=O)c1ccc(O)c(O)c1 | 4.91% (inactive) | 10.1
18 | CC[N+](C)(C)Cc1ccccc1Br | -6.37% (inactive) | -2.6
19 | CC(=O)N1CCN(c2ccc(OC[C@H]3CO[C@](Cn4ccnc4)(c4ccc(Cl)cc4Cl)O3)cc2)CC1 | -0.23% (inactive) | 1.67
20 | NC(N)=[N+]1CCc2ccccc2C1 | -8.81% (inactive) | 1.64
21 | CC(C)C1C2CCC(C2)C1N (centres undefined) | -15.6% (inactive) | -0.95

Row | Structure (SMILES) | inhibition (at 45 µM) | inhibition (inhibition, at 15 µM) [%]
22 | NC(N)=NCCCCN=C(N)N | -1.43% (inactive) | 22.8
23 | C[C@@H](CN1CCC(Cc2ccccc2)CC1)[C@@H](O)c1ccc(O)cc1 | -2% (inactive) | 1.32
24 | Nc1ncnc2c1ncn2[C@@H]1O[C@H](C(=O)NC2CC2)[C@H](O)C1O (some centres undefined) | -7.62% (inactive) | -0.92
25 | NC(C(=O)N[C@@H]1C(=O)N2C(C(=O)O)=C(Cl)CS[C@H]12)c1ccccc1 (some centres undefined) | -11.2% (inactive) | -2.54
26 | Nc1nc(OCc2ccccc2)c2[nH]cnc2n1 | -3.48% (inactive) | -5.45
27 | N[C@@H](CCCC(=O)O)C(=O)O | -21.2% (active) | 50.5
28 | NCCNS(=O)(=O)c1cccc2cnccc12 | -4.68% (inactive) | -3.64
29 | OCC1NCC(O)C(O)C1O (centres undefined) | -2.36% (inactive) | -2.41
30 | Brc1ccc([C@H]2CN3CCSC3=N2)cc1 | -14.5% (inactive) | -5.52
31 | NC(N)=NC(N)=Nc1cccc(Cl)c1 | -5.64% (inactive) | -4.32
32 | OC(CN1CCN(c2cccc(Cl)c2)CC1)C(c1ccccc1)c1ccccc1 (centres undefined) | 3.01% (inactive) | 4.55
33 | CCN1CCc2nc(N)oc2CC1 | -3.72% (inactive) | -5.11
34 | CC1=C(C(=O)O)N2C(=O)[C@@H](NC(=O)C(N)c3ccccc3)[C@H]2SC1 (some centres undefined) | -5% (inactive) | -4.71
35 | N=C(N)SCCc1cccc(CCSC(=N)N)c1 | -4.03% (inactive) | -3.18
36 | NS(=O)(=O)c1cc2c(cc1Cl)NC=NS2(=O)=O | -2.72% (inactive) | 1.82
37 | CCCn1c(=O)c2[nH]c(-c3ccc(OCC(=O)Nc4ccc(C#N)cc4)cc3)nc2n(CCC)c1=O | 46.8% (inactive) | 8.2
38 | Nn1nnc2ccccc21 | -3.33% (inactive) | -2.11
39 | Nc1nc(N)c2nc(CNc3ccc(C(=O)NC(CCC(=O)O)C(=O)O)cc3)cnc2n1 (centres undefined) | 1.53% (inactive) | -2.57
40 | CCCCCCCCCCCCC/C=C/C(O)C(N)CO (centres undefined) | 17.6% (inactive) | -17.3
41 | O=c1c(O)c(-c2cc(O)c(O)c(O)c2)oc2cc(O)cc(O)c12 | 84% [fluorescence artefact?] (active) | 62.7
42 | Oc1cc2c(c(Cl)c1O)CCNCC2c1ccccc1 (centres undefined) | -1.88% (inactive) | 4.73

Row | Structure (SMILES) | inhibition (at 45 µM) | inhibition (inhibition, at 15 µM) [%]
43 | NC[C@@H]1O[C@H](C23CC4CC(CC(C4)C2)C3)Cc2c1ccc(O)c2O | 6.83% (inactive) | -1.93
44 | Cn1cc(C(F)(F)F)nc1-c1ccc(OCC(O)CNCCOc2ccc(O)c(C(N)=O)c2)cc1 (centres undefined) | -4.07% (inactive) | -6.05
45 | N#CC(=C(\N)Sc1ccccc1N)/C(C#N)=C(/N)Sc1ccccc1N | -6.45% (inactive) | -2.12
46 | Cc1cccc(/C=C/c2ccccc2)n1 | 4.39% (inactive) | 12.3
47 | NC(=S)NCCCC(N)C(=O)O (centres undefined) | -4.72% (inactive) | 3.62
48 | O=C(O)Cc1ccc(O)c(O)c1 | 13.3% (inactive) | 9.47
49 | CC(C)COCC(CN(Cc1ccccc1)c1ccccc1)N1CCCC1 (centres undefined) | -5.09% (inactive) | 4.06
50 | COc1ccccc1NC(=O)Nc1nc(-c2cccnc2)nc2ccccc12 | 7.9% (inactive) | 4.04
51 | CC(C)[N+](C)(CCOC(=O)C1c2ccccc2Oc2ccccc21)C(C)C | 7.96% (inactive) | 8.56
52 | CSc1ccc2c(c1)N(CCC1CCCCN1C)c1ccccc1S2 (centres undefined) | 13.6% (inactive) | 10.5
53 | C[N+](C)(C)CC=O | 0.73% (inactive) | -1.9
54 | O=c1c2ccccc2nc2n1CCc1c-2[nH]c2ccccc12 | 2.93% (inactive) | 1.11
55 | CN(C)C(=O)/N=N/C(=O)N(C)C | -2.24% (inactive) | -4.27
56 | O=c1[nH]cnc2[nH]ncc12 | -22.8% (inactive) | -0.71
57 | O=C(O)CNC(=O)C(CS)Cc1ccccc1 (centres undefined) | -3.83% (active) | 50.5
58 | CC(C)(Sc1ccc(CCN(CCCCC2CCCCC2)C(=O)NC2CCCCC2)cc1)C(=O)O | 43.1% (inactive) | 8.46
59 | CC(=O)NCCc1ccc(O)c(O)c1 | -22% (inactive) | -4.7
60 | C=Cc1c(C)c2cc3[nH]c(cc4nc(cc5nc(cc1[nH]2)C(C)=C5CCC(=O)O)C(CCC(=O)O)=C4C)c(C)c3C=C | 93.6% [fluorescence artefact?] (active) | 73.7
61 | CC(=O)SCC[N+](C)(C)C | 0.72% (inactive) | -4.29
62 | NC(CCCP(=O)(O)O)C(=O)O (centres undefined) | -8.81% (inactive) | -3.89
63 | CC(C)(C)c1ccc(S(=O)(=O)/C=C/C#N)cc1 | -4.31% (inactive) | -2.91

Row | Structure (SMILES) | inhibition (at 45 µM) | inhibition (inhibition, at 15 µM) [%]
64 | C/C=C1\C(=O)CC2C3CCC4=CC(=O)CC[C@]4(C)C3CC[C@]12C (some centres undefined) | -2.62% (inactive) | -5.45
65 | CC#C[C@]1(O)CC[C@H]2[C@@H]3CCC4=CC(=O)CCC4=C3[C@@H](c3ccc(N(C)C)cc3)C[C@@]21C | 4.52% (inactive) | 1.37
66 | CC1(C)CCC2=C(O1)c1ccccc1C(=O)C2=O | 0.18% (inactive) | -0.19
67 | COc1cccc(OC)c1OCCNCC1COc2ccccc2O1 (centres undefined) | 52.7% (inactive) | -0.05
68 | Cc1c(C)c2c(c(C)c1O)CCC(C)(CN1CCN(c3cc(N4CCCC4)nc(N4CCCC4)n3)CC1)O2 (centres undefined) | -11.9% (inactive) | -0.19
69 | Cc1ccccc1CNc1ncnc2c1ncn2C1OC(CO)C(O)C1O (centres undefined) | -2.05% (inactive) | -1.9
70 | O=C(O)c1cc([N+](=O)[O-])ccc1NCCCc1ccccc1 | 1.89% (inactive) | -3.54
71 | CC(=O)O[C@H]1CC2(C)[C@@H](C[C@@H](O)[C@H]3[C@@]4(C)CC[C@@H](O)[C@@H](C)[C@@H]4CC[C@@]32C)C1=C(CCC=C(C)C)C(=O)O (some centres undefined) | 80.4% (inactive) | 14.2
72 | CC(=O)N[C@@H](CS)C(=O)O | -7.68% (inactive) | -8.08
73 | CCCCCCCCCCCCCCCC(=O)OC(CC(=O)O)C[N+](C)(C)C (centres undefined) | 12.7% (inactive) | 4.2
74 | COc1ccccc1CNCCCCCCNCCCCCCCCNCCCCCCNCc1ccccc1OC | 10.9% (inactive) | 6.92
75 | NC(N)=NCCC[C@H](N)C(=O)O | -2.21% (inactive) | -4
76 | NCCCCNS(=O)(=O)c1cccc2c(Cl)cccc12 | -24.3% (inactive) | 2.07
77 | CCCCCCCC/C=C\CCCCCCCC(=O)NCCO | 7.02% (inactive) | 9.1
78 | N[C@@H](CCC(=O)N[C@H](CSN=O)C(=O)NCC(=O)O)C(=O)O | 1.19% (inactive) | 3.44
79 | Nc1c(S(=O)(=O)O)cc(Nc2ccc(Nc3nc(Cl)nc(Nc4ccc(S(=O)(=O)O)cc4)n3)c(S(=O)(=O)O)c2)c2c1C(=O)c1ccccc1C2=O | 75.2% [fluorescence artefact?] (active) | 58.5
80 | Cn1c(=O)c2c(nc(/C=C/c3cccc(Cl)c3)n2C)n(C)c1=O | 0.97% (inactive) | -2.61
81 | O=S(=O)(O)C1CCNCC1 | 1.25% (inactive) | 4.59
82 | C/C(=C\c1ccc(C(=O)O)cc1)c1ccc2c(c1)C(C)(C)CCC2(C)C | 40.9% (inactive) | 34.2
